Giardia killer – kills Giardia lamblia. Giardia lamblia trophozoite viability. activity change, % at 7.66 µM, hits read low. 340,000 compounds, 0.15% hits. AID 540267; in the data active = activity change below about -80%; inconclusive = between about -30% and that limit;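 also: parasites exposed to compound for two days anaerobically before the ATP read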
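Giardia trophozoites, 100 cells per well, were exposed to compounds for 48 hrs at 37 deg C under anaerobic conditions; viability was then read as ATP content by bioluminescence after 15-30 min at room temperature.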
DT40 TDP1 no CPT – qHTS for Inhibitors of human tyrosyl-DNA phosphodiesterase 1 (TDP1): qHTS in cells in absence of CPT | Potency, µM (series often up to 46.2 µM), without a hit: at the highest dose activity change, negative = growth inhibition, actives largely listed as inhibitors | 420,000 compounds, 15% hits | AID 686978, 2013 | DT40 Tdp1-/- hTDP1 cells, no CPT, ATP luminescence, 48 h; also: potency is read from the fitted curve at half-maximal effect; nearly all actives have a fitted effect of over 55% in size
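Luminescent ATP content (CellTiter-Glo) served as the growth readout. Knockout chicken DT40 cells expressing human TDP1 were exposed to compounds without camptothecin for a minimum 48 hr at 37 °C.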
TDP1 cell CPT – growth inhibition of DT40 Tdp1-/-;hTDP1 cells with camptothecin (screen for TDP1 inhibitors). chicken DT40 Tdp1-/-;hTDP1 cells + 20 nM CPT, ATP luminescence, 48 h. Potency, µM (highest dose often 46.2 µM), inactives show at the highest dose activity change, negative = growth inhibition, most hits filed as inhibitors. 420,000 compounds, 12% hits. AID 686979; also: potency is read from the fitted curve at half-maximal effect; nearly all actives have a fitted effect of over 55% in size
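Chicken DT40 Tdp1-/- cells complemented with human TDP1, 400 cells/well, exposed to compounds plus 20 nM camptothecin for at least 48 h at 37 C; viability read as ATP content by CellTiter-Glo luminescence.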
ELG1 DNA repair – inhibitors of ELG1-dependent DNA repair in HEK293T cells. HEK293T ELG1-luciferase reporter, luminescence, 16 h; DNA damage induced by 5-fluorouridine. Potency, µM (doses to about 46.1 µM), inactives show at the highest dose activity change, negative = inhibition, most hits filed as inhibitors. 330,000 compounds, 2.3% hits; also: potency is read from the fitted curve at half-maximal effect; nearly all actives have a fitted effect of over 55% in size
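DMSO vehicle served as the neutral condition. Each well held 2,000 cells given 5-fluorouridine plus compound; after 16 hr at 37 °C/5% CO2, ONE-Glo was added and luciferase measured 30 min later.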
IL1B secr inh – blocks inflammasome-driven IL-1 beta release | THP-1 LPS/ATP IL-1B secretion, AlphaLISA, 16 h; hits give low values | AID 743279 | 360,000 compounds, 4.7% hits | activity change, % at 57.5 µM; in the data active = activity change below about -50%; inconclusive = mostly about -30% to -49%
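THP-1 cells pretreated 1 hr with compounds (up to 57.5 uM final), then stimulated with LPS (250 ng/mL final) plus ATP (1.25 mM final); secreted IL-1B measured by AlphaLISA after 16 hr, decreased signal indicating inhibition.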
TDP1 block – TDP1 (human) enzyme inhibition. Q9NUW8. recombinant TDP1, AlphaScreen DNA substrate cleavage. Potency, µM (series often up to 130 µM), for inactives: at the top dose activity change, negative = inhibition, most hits filed as inhibitors. 350,000 compounds, 0.28% hits. AID 485290; also: potency is read from the fitted curve at half-maximal effect; nearly all actives have a fitted effect of over 40% in size
Target sequence (Q9NUW8 whole entry, looked up): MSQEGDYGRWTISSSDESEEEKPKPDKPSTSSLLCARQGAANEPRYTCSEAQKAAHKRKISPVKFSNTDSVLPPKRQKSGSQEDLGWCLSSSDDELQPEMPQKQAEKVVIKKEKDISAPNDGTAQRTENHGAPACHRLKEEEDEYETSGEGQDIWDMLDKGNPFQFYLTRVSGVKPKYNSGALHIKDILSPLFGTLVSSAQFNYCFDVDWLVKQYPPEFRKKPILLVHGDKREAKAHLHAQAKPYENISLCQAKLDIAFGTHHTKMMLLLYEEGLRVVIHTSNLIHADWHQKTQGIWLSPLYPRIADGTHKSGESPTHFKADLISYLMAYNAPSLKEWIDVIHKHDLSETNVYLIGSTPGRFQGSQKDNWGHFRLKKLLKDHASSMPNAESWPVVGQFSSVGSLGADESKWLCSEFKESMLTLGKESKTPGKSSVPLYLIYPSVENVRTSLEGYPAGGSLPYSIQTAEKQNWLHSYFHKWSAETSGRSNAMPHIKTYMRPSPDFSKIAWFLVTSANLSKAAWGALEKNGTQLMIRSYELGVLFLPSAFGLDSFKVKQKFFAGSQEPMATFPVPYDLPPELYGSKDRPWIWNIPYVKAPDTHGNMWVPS
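Compounds were preincubated with Tdp1 (1 nM final) for 15 min at room temperature before substrate (15 nM final) started a 5 min reaction; beads (10 ug/ml final) were then added for 10 min before AlphaScreen detection.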
* marks the source's active call; other numbers are inactive results; ? = inconclusive; · = no result given; [ ] = another dose, or the depositor's remark. This is a sample that favours compounds with a hit; in the whole collection about 19% have one here. Unless noted, calls follow the shape of the dose curve; as a rule, active = well fitted curve in the direction sought with a large enough effect; inconclusive = small, poorly fitted or top-dose-only effect, or another doubt; inactive = no such curve, though single readings can be large; an effect the other way counts as inactive or inconclusive. % is scaled to controls: 0 for no effect and ±100 for the full control effect.

SMILES | Giardia killer | DT40 TDP1 no CPT | TDP1 cell CPT | ELG1 DNA repair | IL1B secr inh | TDP1 block
COc1ccc(CNC(=O)c2ccc(CS(=O)(=O)Cc3ccccc3F)o2)cc1 | -5 | 16µM* | ? | ? | 2 | 0%
CC(C)(C)OC(=O)N1CCC(CC2CC(c3cccc(Br)c3)=NO2)(C(=O)O)CC1 (stereo unspecified) | 4 | -2% | -11% | -4% | 26 | ·
Cc1ccc(NC(=O)C2CCCN(S(=O)(=O)c3ccc(C)cc3)C2)cc1 (stereo unspecified) | · | 16µM* | 16µM* | · | · | 2%
CCN(CC)S(=O)(=O)c1cccc(C(=O)/C=C2/N(C)c3ccccc3C2(C)C)c1 | -5 | 15µM* | 21µM* | ? | ? | -15%
Cc1cc(C(=O)OCC(=O)NCc2ccc(Cl)cc2)c(C)o1 | -1 | 18% | 4% | ? | 0 | 7%
COc1ccc(CNC(=O)CCCn2c(SCC#N)nc3cc4c(cc3c2=O)OCO4)cc1 | -13 | -16% | -12% | 23µM* | 12 | 6%
CCOc1ccccc1N1CCN(c2nc(N)c(C#N)c(CC#N)c2C#N)CC1 | -12 | 21µM* | ? | -28% | 2 | 11%
Cc1cc(C)c2c(n1)sc1c(=O)n(CC(=O)c3ccccc3)cnc12 | 1 | -24% | ? | 12% | -25 | ·
Cc1nn(-c2ccccc2)c(Cl)c1C(=O)NCCCCNC(=O)c1c(C)nn(-c2ccccc2)c1Cl | -16 | -5% | 4% | 16µM* | -14 | 7%
Cc1ccc2c(c1)C(=O)N1[C@H]3c4cc(Cl)ccc4OC[C@@H]3[C@H](c3ccccc3)[C@]1(C)C(=O)N2 | 12 | 16µM* | ? | -17% | -29 | 2%
Cn1c(=O)c2c(nc(N3CCN(c4ccccc4)CC3)n2CCCc2ccccc2)n(C)c1=O | 7 | 6.5µM* | 8.2µM* | ? | 28 | 6%
CCN(CC)C(=O)Cn1cc(SCC(=O)Nc2ccc(C)cc2)c2ccccc21 | · | 26µM* | ? | · | · | 8%
CC(C)NC(=O)c1ccc(-c2ccccc2C(F)(F)F)o1 | -11 | -15% | -21% | ? | ? | 0%
c1ccc2c(-c3cc(C4CCNCC4)[nH]n3)cccc2c1 | 0 | ? | 21µM* | -13% | -25 | 3%
Cc1cc(C)c2c(=O)cc(C(=O)Nc3c(C)n(C)n(-c4ccccc4)c3=O)oc2c1 | · | -22% | 6% | · | · | 5%
CCCNC(=O)C1(C)CCN(Cc2ccc(OCc3ccccc3)cc2)C1 (stereo unspecified) | · | 18µM* | 23µM* | · | -21 | ·
O=c1[nH]c2c(c(=O)[nH]1)CCC2 | 1 | -6% | -10% | 0% | 3 | -3%
CCN(CC)S(=O)(=O)c1ccc(C(=O)NNc2nc(-c3ccccc3)c3cc(Br)ccc3n2)cc1 | 4 | ? | ? | 23µM* | ? | 8%
Cc1nc2ccc(NC(=O)COc3ccccc3C)cc2s1 | 13 | 0% | -3% | 20% | -1 | 5%
O=C(NC(=S)Nc1cccc2[nH]ncc12)c1ccccc1 | 0 | -16% | -2% | -3% | 10 | 6%
CCc1ccc(S(=O)(=O)NCCc2csc(-c3ccccc3)n2)s1 | -9 | 23µM* | ? | -12% | -26 | -9%
Cc1ccc(Cl)cc1NC(=O)Cn1cc2c(n1)CCCCC2 | · | -24% | -29% | · | · | -3%
COc1ccc(C(=O)C2CCCN(C(=O)c3cccc(Cn4cccn4)c3)C2)cc1F (stereo unspecified) | 1 | ? | ? | 4% | -17 | 5%
COCCNC(=O)Cn1cc(C(=O)c2ccco2)c2ccccc21 | -11 | 1% | 18% | 6% | 8 | 3%
CN(C)/C=N/C(=S)Nc1ccc(Cl)cc1Cl | 1 | ? | 6% | ? | -77* | 3%
SMILES | Giardia killer | DT40 TDP1 no CPT | TDP1 cell CPT | ELG1 DNA repair | IL1B secr inh | TDP1 block
CCCCN1CC(COCc2ccccc2)Oc2cc(Br)ccc2S1(=O)=O (stereo unspecified) | 4 | ? | ? | · | 1 | ·
COc1ccc(CNC(=O)CCCNC(=O)c2ccc(Cl)cc2)cc1OC | -9 | 21% | -20% | 0% | 19 | ·
O=C(CC1CC2CCC1C2)N1CCN(S(=O)(=O)c2ccccc2[N+](=O)[O-])CC1 (stereo unspecified) | 14 | ? | ? | -27% | -14 | 3%
O=C(Cn1c(SCC(=O)Nc2ccc(F)cc2)nc2ccccc21)NCc1ccc(Cl)cc1 | · | 13µM* | ? | · | · | 4%
CCC(C(=O)NC1CCCC1)N(Cc1ccccc1Cl)C(=O)c1snc(C(N)=O)c1N (stereo unspecified) | 0 | 13µM* | -5% | ? | -1 | 0%
Cc1ccc(CNC(=O)c2ccc3c(c2)CCN3S(=O)(=O)c2ccccc2)cc1 | · | ? | ? | · | · | 7%
COc1ccc(NC(=O)N(Cc2cc3cc(OC)c(OC)cc3[nH]c2=O)CC2CCCO2)cc1 (stereo unspecified) | 14 | ? | ? | ? | -9 | -1%
COc1cc(/C=N/NC(=O)c2ccccc2Cl)ccc1Oc1ccc([N+](=O)[O-])cn1 | -30 | ? | ? | ? | 17 | 8%
Cn1c(=O)c(=O)n(C)c2cc(N3CCCC3)c(NC(=O)c3ccccc3Cl)cc21 | · | ? | -6% | · | · | -2%[12.3 µM]
Cc1ccc(-c2nc3scc(CCNS(=O)(=O)c4ccc(F)c(C)c4)n3n2)cc1 | · | 21µM* | ? | · | · | 3%
Cc1cc(C)c(NC(=O)C2=COCCO2)c(C)c1 | -7 | -8% | 2% | ? | 7 | -6%[0.505 µM]
O=C1C(=C2SCCCS2)CC/C1=C\c1ccc(F)cc1 | ? | ? | ? | ? | -12 | 3%
Cc1cc2nnn(-c3nnc(-c4ccccc4)c4ccccc34)c2cc1C | -6 | ? | 26µM* | 20% | 9 | 0%
COc1ccccc1CNC(=O)CCSCc1cccc(Cl)c1 | 9 | -12% | 3% | 3% | -72* | -1%

High-throughput results as filed in PubChem BioAssay.
